The text below walks through data of PubChem BioAssay (Tox21).

Values joined by “and” are separate entries in the source; they are usually repeats but may differ in a detail not shown here. Equal values may be shown once. Inconclusive results are not listed. Active and inactive are the calls of the source. Calls follow the shape of the full dose curve.
% is scaled to controls: 0 for no effect and ±100 for the full control effect; potency is read from the fitted curve at half-maximal effect.

This assay can be described thus: qHTS assay for small molecules that induce genotoxicity in human embryonic kidney cells expressing luciferase-tagged ATAD5 - cell viability (AID 651634). Also: nearly all actives have a fitted effect of over 25% in size. The following applies: HEK293T ATAD5-luc cells viability, CellTiter-Fluor, 15.5 h; series mostly up to 83.3 µM; activity, negative = cytotoxicity: at the top concentration. An excerpt:
National Center for Advancing Translational Sciences [NCATS]
NIH Chemical Genomics Center [NCGC]
U.S. Environmental Protection Agency [EPA]
National Institutes of Environmental Health Sciences [NIEHS]
National Toxicology Program [NTP]
U.S. Food and Drug Administration [FDA]
Enhanced Level of Genome Instability Gene 1 (ELG1; human ATAD5) protein levels increase in response to various types of DNA damage. Using a luciferase reporter-gene tagged with ElG1, a cell-based assay [developed by Kyungjae Myung, NHGRI, NIH] was used to measure the induction of ATAD5 in human embryonic kidney cells (HEK293T). So, increase in luciferase activity can be used to identify the compounds that cause genetic stress. In addition to genotoxicity, these cells were also used to test for cytotoxicity by measuring the protease activity within live cells.
Tox21 Assay Protocol Summary:
For cytotoxicity screening, 2,000 cells in 5 uL/well were dispensed into white, solid-bottom 1536-well plates using a Multidrop Combi (Thermo Scientific) dispenser. Following transfer of 23 nL compound or DMSO vehicle by a pin tool, the plates were incubated 15.5 hr at 37C and 5% CO2. 1 ul CellTiter-Fluor reagent (Promega, Madison, WI) was then added to each plate and following 30 min incubation at 37C, fluorescence intensity was quantified on a ViewLux CCD-based plate reader.
Background: qHTS replaces the single test concentration by a dilution series.
With `Cc1scc2c1N(C(=O)CN1CCN(C)CC1)c1ccccc1NC2=O`, the “activity, negative = cytotoxicity” value is 13% (inactive).
In the case of `CC(C)(C)c1cc(C(C)(C)C)c(O)c(C(C)(C)C)c1`, the “activity, negative = cytotoxicity” value was -13.3% (inactive).
Still for that read-out and setting: in the case of `COC(c1ccccc1)(c1ccccc1)[C@H](Oc1nc(C)cc(C)n1)C(=O)O` it was -1.91% (inactive).
Consider `CC(C)(c1ccccc1)c1ccc(Nc2ccc(C(C)(C)c3ccccc3)cc2)cc1`, for which the Potency entry was “inactive”.
Regarding `NC(N)=Nc1nc(CSCC/C(N)=N/S(N)(=O)=O)cs1`, the Potency result was “inactive”.
Consider `CCC(=O)/C=C/C1C(C)=CCCC1(C)C` (stereo not given), for which the “activity, negative = cytotoxicity” value is -14.1% (inactive).
In the case of `CCCC(=O)c1ccccc1`, the “activity, negative = cytotoxicity” value was -3.33% (inactive).
The same measure, in the same setting: in the case of `CC(COc1ccccc1)N(CCCl)Cc1ccccc1` (stereo not given) it was 21.6% (inactive).
As for `c1ccc2c(c1)-c1cccc3c1c-2cc1ccccc13`, the Potency result was “inactive”.
In the case of `O=C1CC2(CCCC2)CC(=O)N1CCCCN1CCN(c2ncccn2)CC1`, the Potency entry was “inactive”.
As for `NCCO`, the Potency result was “inactive”.
`O=Cc1ccc(Cl)cc1`: the “activity, negative = cytotoxicity” value was 7.67% (inactive).
On to `Nc1ccc2cc3ccccc3cc2c1`, for which the Potency entry is “inactive”.
As for `NC12CC3CC(CC(C3)C1)C2`, the “activity, negative = cytotoxicity” value was 14.9% (inactive).
On to `O=C(Oc1ccccc1)c1ccccc1O`, for which the Potency result was “inactive”.
With `Oc1c(Cl)cc(Cl)c(Cl)c1Cc1c(O)c(Cl)cc(Cl)c1Cl`, the Potency was 6.68 µM (active) and 2.72 µM (active) and 1.93 µM (active).
`NC(Cc1ccc(Cl)cc1)C(=O)O` (stereo not given): the “activity, negative = cytotoxicity” value was 12.5% (inactive).
As for `Cc1c(O)cccc1C(=O)N[C@@H](CSc1ccccc1)[C@H](O)CN1C[C@H]2CCCC[C@H]2C[C@H]1C(=O)NC(C)(C)C`, the Potency was 21.1 µM (active) and 23.7 µM (active).
As for `CCCNC(C)C(=O)Nc1ccccc1C` (stereo not given), the “activity, negative = cytotoxicity” value was 18.7% (inactive).
As to `Cc1ccc(S(=O)(=O)Oc2ccc(N=Nc3ccc(-c4ccc(N=Nc5c(O)ccc6cc(S(=O)(=O)O)cc(S(=O)(=O)O)c56)c(C)c4)cc3C)cc2)cc1`, the Potency was 54.7 µM (active) and 20 µM (active).
The same measure, in the same setting: the result for `CC[C@]1(O)C[C@@H]2CN(CCc3c([nH]c4ccccc34)[C@@](C(=O)OC)(c3cc4c(cc3OC)N(C)[C@H]3[C@@](O)(C(=O)OC)[C@H](OC(C)=O)[C@]5(CC)C=CCN6CC[C@]43[C@@H]65)C2)C1` reads 133 nM (active) and 168 nM (active); that for `CCCCCCCCCCCCCC[P+](CCCC)(CCCC)CCCC`, 30.5 µM (active) and 27.3 µM (active).
The same measure, in the same setting: the result for `CC(=O)C1=C(C)[C@@H]2C[C@@]3(C1)[C@H](C)CC[C@H]3C2(C)C` reads “inactive”.
`CC(=O)CC(C)=O`: the “activity, negative = cytotoxicity” value was 10.8% [at 95.3 µM] (inactive).
As for `CCOc1ccccc1C(N)=O`, the Potency entry is “inactive”.
As to `CCOc1ccc2c(c1)C(C)=CC(C)(C)N2`, the Potency entry was “inactive”.
On the same count and under the same terms, in the case of `CCCCC(CC)COC(=O)CC(C(=O)OCC(CC)CCCC)S(=O)(=O)O` (stereo not given) it was “inactive”.
Consider `CCC(CO)(CO)COCC(CC)(CO)CO`, for which the “activity, negative = cytotoxicity” value is 5.7% (inactive).
Take `CCCCCCC(O)CCCCCCCCCCC(=O)O` (stereo not given): the “activity, negative = cytotoxicity” value is -8.33% (inactive).
The same measure, in the same setting: in the case of `CCCCCCCCCCCCCCCCCl` it was 8.44% [at 39.1 µM] (inactive).
With `COC(=O)c1cccc(C(=O)OC)c1`, the Potency result is “inactive”.
Take `OCCOCCN1CCN(C(c2ccccc2)c2ccc(Cl)cc2)CC1` (stereo not given): the “activity, negative = cytotoxicity” value is 4.55% (inactive).
Turning to `CO[Si](OC)(OC)c1ccccc1`, the “activity, negative = cytotoxicity” value is 15.3% (inactive).
`CCCCCCCCCCCC[N+](C)(C)C`: the Potency entry was “inactive”.
Regarding `CCCCCCCCCCCCc1ccccc1O`, the Potency was 30.6 µM (active).
On the same count and under the same terms, in the case of `Cc1ccnc2c1NC(=O)c1cccnc1N2C1CC1` it was “inactive”; in that of `COC(=O)[C@H]1[C@H]2C[C@@H]3c4[nH]c5cc(OC)ccc5c4CCN3C[C@H]2C[C@@H](OC(=O)c2cc(OC)c(OC)c(OC)c2)[C@@H]1OC`, “inactive”; in that of `CC(=O)N[C@@H](CS)C(=O)O`, “inactive”.
On the same count and under the same terms, in the case of `CCc1ccc(C(c2ccc(CC)cc2)C(Cl)Cl)cc1` it was “inactive”.
On to `O=C1NCC2(CCN(CCc3ccccc3)CC2)O1`, for which the “activity, negative = cytotoxicity” value was 14.4% (inactive).
